# Assay results from PubChem BioAssay.
# Several values for one entry are separate records, joined by “and”; a condition that tells them apart may be missing. Equal entries are not always repeated. For some assays here: Entries with a potency or affinity are not part of this list. The list shows a part of the results. Activity calls are given as the source filed them. Unless noted, how the calls were made is not given here.
# What was measured:
# [1] = molecular target: Cell division control protein 42 homolog (Homo sapiens) (UniProt P60953); assay: inhibition of fluorescent GTP binding to constitutively active Cdc42 – biochemical, multiplex bead flow cytometry, Bodipy-FL-GTP, dose response (AID 1333;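 active means fitted half-maximal concentration within the tested dose range, moderate curve steepness, a statistically real signal drop, and little compound fluorescence or tag-binding interference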)
# [2] = molecular target: Cell division control protein 42 homolog (Homo sapiens) (UniProt P60953); assay: inhibition of fluorescent GTP binding to wildtype Cdc42 – biochemical, multiplex bead flow cytometry, Bodipy-FL-GTP, dose response (AID 1334;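 active means fitted half-maximal concentration within the tested range, moderate curve steepness, significant signal drop, and little compound fluorescence or bead-linkage interference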); conditions: bead-based flow cytometry, Bodipy-FL-GTP binding to GST-Cdc42; at 100 µM (top of the series) unless noted
# [3] = molecular target: GTPase HRas (Homo sapiens) (UniProt P01112); assay: Ras wt fluorescent GTP loading blockade – biochemical, wildtype, multiplex bead flow cytometry, dose response (AID 1335;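 active means fitted half-maximal concentration within 10 nM to 100 µM, steepness 0.5 to 2, significant signal drop, low assay interference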); conditions: bead-based flow cytometry, Bodipy-GTP binding to GST-Ras; at 100 µM (top of the series) unless noted
# [4] = test system: Ras-related protein Rab-7a (dog), GTP binding; assay: blockers of fluorescent GTP binding to Rab7 – biochemical, wildtype, multiplex bead flow cytometry, dose response (AID 1336)
# [5] = molecular target: Ras-related C3 botulinum toxin substrate 1 (Homo sapiens) (UniProt P63000); assay: inhibition of wildtype Rac1 nucleotide loading – biochemical, multiplex bead flow cytometry, dose response (AID 1340;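 active means dose curve with midpoint inside tested range, moderate steepness, plateau gap beyond fit error, low compound glow and bead-link interference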); conditions: GST-Rac1 beads, Bodipy-FL-GTP binding; at 100 µM (top of the series) unless noted
# [6] = molecular target: GTPase HRas (Homo sapiens) (UniProt P01112); assay: blockade of GTP loading onto mutant Ras – biochemical, activated mutant, multiplex bead flow cytometry, dose response (AID 1341;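 active means dose-response curve with midpoint inside the tested range, moderate steepness, significant amplitude and little compound fluorescence or bead-attachment interference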;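 further: GST-tagged constitutively activated Ras mutant immobilized on beads and multiplexed with other GTPases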)
# [7] = molecular target: Regulator of G-protein signaling 16 (Homo sapiens) (UniProt O15492); assay: small molecules altering RGS protein interactions with GNAO1 – biochemical, multiplexed beads, flow cytometry, RGS4/7/8/16/19, primary screen (AID 1504); conditions: multiplexed bead flow cytometry, measured here: RGS16 interaction, at 10 µM;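 further: fluorescently labeled Galpha-o bound to GDP with aluminium fluoride binding biotinylated RGS beads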
# [8] = molecular target: Regulator of G-protein signaling 19 (Homo sapiens) (UniProt P49795); assay: as above; conditions: multiplexed bead flow cytometry, measured here: RGS19 interaction, at 10 µM
# [9] = molecular target: Regulator of G-protein signaling 7 (Homo sapiens) (UniProt P49802); assay: as above; conditions: multiplexed bead flow cytometry, measured here: RGS7 interaction, at 10 µM
# [10] = molecular target: Regulator of G-protein signaling 8 (Homo sapiens) (UniProt P57771); assay: as above; conditions: multiplexed bead flow cytometry, measured here: RGS8 interaction, at 10 µM
# [11] = hit retest on RPL19A-GFP reporter strain – cell-based, S. cerevisiae, flow cytometry, cherry picks, mother/daughter gates, confirmation (AID 2270;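 active means GFP response below 50% of the DMSO control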); conditions: 3 h, at 10 µM, stronger effect = lower value, 100 = same GFP as DMSO wells
# [12] = yeast TOR pathway reporter LAP4-GFP change – cell-based, cherry picks, flow cytometry, mother/daughter gates, confirmation (AID 2271;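 active means GFP response above 150% of the DMSO control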;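 further: ratio of sample to DMSO plate mean so 100% equals DMSO level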); conditions: S. cerevisiae LAP4-GFP strain, 3 h, at 10 µM, stronger effect = higher value, 100 means same as DMSO control
# [13] = TOR pathway reporter MEP2-GFP, retest of hits – S. cerevisiae, flow cytometry GFP, cherry picks, confirmation (AID 2272;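 active means GFP response above 150% of the DMSO control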;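 further: ratio of well signal to plate DMSO mean so 100% equals DMSO level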); conditions: S. cerevisiae MEP2-GFP strain, 3 h, at 10 µM, stronger effect = higher value
# [14] = yeast AGP1-GFP fluorescence change, single-dose – cell-based, flow cytometry, S. cerevisiae, cherry picks, confirmation (AID 2273;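 active means GFP response above 150% of the DMSO level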;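 further: median GFP channel fluorescence over the whole cell population gate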); conditions: S. cerevisiae AGP1-GFP strain, 3 h, at 10 µM
# [15] = TOR pathway CIT2 reporter hit retest – S. cerevisiae, GFP fusion, cherry picks, mother/daughter gates, confirmation (AID 2274;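 active means GFP response above 150% of the DMSO level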); conditions: S. cerevisiae CIT2-GFP strain, flow cytometry, 3 h, at 10 µM, stronger effect = higher value
# [16] = green-channel fluorescence artefact in S. cerevisiae – s288c strain, artefact control for yeast TOR pathway GFP screen, dose response (AID 2757;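 active means fluorescence span over the dose series, or activity score, above about 33, limit read from the data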;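 further: thousands of bead-calibrated equivalent soluble fluorophore molecules from median cell fluorescence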); conditions: 520 nm autofluorescence, flow cytometry, 3 h, at 33 µM, stronger effect = higher value, zero means same as solvent-only cells
# [17] = measured here: daughter cell gate
# [18] = measured here: mother cell gate
# [19] = measured here: daughter cell gate response
# [20] = measured here: mother cell gate response
# Sequence of GTPase HRas (Homo sapiens) (P01112 whole entry, looked up): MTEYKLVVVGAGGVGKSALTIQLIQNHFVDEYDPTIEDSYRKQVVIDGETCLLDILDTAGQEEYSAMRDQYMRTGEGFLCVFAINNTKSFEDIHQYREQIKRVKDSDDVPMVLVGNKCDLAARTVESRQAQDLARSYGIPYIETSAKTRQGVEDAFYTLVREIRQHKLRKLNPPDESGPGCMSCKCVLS
# Sequence of Cell division control protein 42 homolog (Homo sapiens) (P60953 whole entry, looked up): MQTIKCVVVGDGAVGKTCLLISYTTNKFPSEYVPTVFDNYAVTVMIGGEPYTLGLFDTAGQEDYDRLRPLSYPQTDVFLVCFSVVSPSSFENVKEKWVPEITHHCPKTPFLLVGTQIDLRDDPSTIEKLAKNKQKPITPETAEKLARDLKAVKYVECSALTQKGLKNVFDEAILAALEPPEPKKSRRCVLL
smiles,measurement,setting,value
CN(c1ccccc1)c1ccc(/C=c2\s/c(=C(/C#N)C(=O)C(C)(C)C)n(Cc3ccco3)c2=O)cc1,outcome,[1],inactive
same,"fluorescence, percent of control (lower = inhibition)",[2],160%
same,"GTP binding, percent of control",[3],157%
same,outcome,[4],inactive
same,"GTP binding signal, raw median fluorescence (lower = inhibition) (MCF (arbitrary fluorescence units))",[5],180
same,outcome,[6],inactive
same,RGS16–Galpha-o binding response,[7],551%
same,RGS19–Galpha-o binding response,[8],4650%
same,RGS7–Galpha-o binding response,[9],421%
same,RGS8–Galpha-o binding response,[10],134%
same,GFP response vs DMSO,[11],118% (inactive)
same,GFP response vs DMSO,[11]; [17],118%
same,GFP response vs DMSO,[11]; [18],116%
same,GFP response relative to DMSO,[12],235% (active)
same,GFP response relative to DMSO,[12]; [19],240%
same,GFP response relative to DMSO,[12]; [20],231%
same,GFP response vs DMSO,[13],309% (active)
same,"GFP response, % of DMSO",[14],126% (inactive)
same,"GFP response, % of DMSO",[15],231% (active)
same,"GFP response, % of DMSO",[15]; [17],229%
same,"GFP response, % of DMSO",[15]; [18],230%
same,fluorescence change (kMESF span),[16],19.9 (inactive)
Cc1ccc(NS(=O)(=O)c2cc(NC(=O)c3ccc4c(c3)NC(=O)CS4)ccc2Cl)c(C)c1,outcome,[1],inactive
same,"fluorescence, percent of control (lower = inhibition)",[2],36.1%
same,"GTP binding, percent of control",[3],86.2%
same,outcome,[4],inactive
same,"GTP binding signal, raw median fluorescence (lower = inhibition) (MCF (arbitrary fluorescence units))",[5],282
same,outcome,[6],inactive
NC1=NC(=O)/C(=C/c2cn(CCC(=O)O)nc2-c2ccc(Cl)cc2)S1,outcome,[1],inactive
same,"fluorescence, percent of control (lower = inhibition)",[2],18.2%
same,"GTP binding, percent of control",[3],42.4%
same,outcome,[4],inactive
same,"GTP binding signal, raw median fluorescence (lower = inhibition) (MCF (arbitrary fluorescence units))",[5],65.5
same,outcome,[6],inactive
O=C1c2ccccc2-c2onc3ccc(Oc4ccccc4)c1c23,outcome,[1],inactive
same,"fluorescence, percent of control (lower = inhibition)",[2],27.9%
same,"GTP binding, percent of control",[3],46.3%
same,outcome,[4],inactive
same,"GTP binding signal, raw median fluorescence (lower = inhibition) (MCF (arbitrary fluorescence units))",[5],183
same,outcome,[6],inactive
same,GFP response vs DMSO,[11],86.5% (inactive)
same,GFP response vs DMSO,[11]; [17],86.6%
same,GFP response vs DMSO,[11]; [18],85.9%
same,GFP response relative to DMSO,[12],147% (inactive)
same,GFP response relative to DMSO,[12]; [19],136%
same,GFP response relative to DMSO,[12]; [20],150%
same,GFP response vs DMSO,[13],113% (inactive)
same,"GFP response, % of DMSO",[14],84.3% (inactive)
same,"GFP response, % of DMSO",[15],95.2% (inactive)
same,"GFP response, % of DMSO",[15]; [17],94.8%
same,"GFP response, % of DMSO",[15]; [18],94.4%
CCCS(=O)(=O)c1nnnn1-c1cccc(OC)c1,outcome,[1],inactive
same,"GTP binding, percent of control",[3],71.2%
same,outcome,[4],inactive
same,"GTP binding signal, raw median fluorescence (lower = inhibition) (MCF (arbitrary fluorescence units))",[5],230
same,outcome,[6],inactive
same,GFP response vs DMSO,[11],87.7% (inactive)
same,GFP response vs DMSO,[11]; [17],84.6%
same,GFP response vs DMSO,[11]; [18],83.9%
same,GFP response relative to DMSO,[12],176% (active)
same,GFP response relative to DMSO,[12]; [19],154%
same,GFP response relative to DMSO,[12]; [20],178%
same,GFP response vs DMSO,[13],119% (inactive)
same,"GFP response, % of DMSO",[14],106% (inactive)
same,"GFP response, % of DMSO",[15],74.8% (inactive)
same,"GFP response, % of DMSO",[15]; [17],74.6%
same,"GFP response, % of DMSO",[15]; [18],65.8%
S=C(Nc1ccc(Oc2ccccc2)cc1)NC1CCCCC1,outcome,[1],inactive
same,"GTP binding, percent of control",[3],62.2%
same,outcome,[4],inactive
same,"GTP binding signal, raw median fluorescence (lower = inhibition) (MCF (arbitrary fluorescence units))",[5],205
same,outcome,[6],inactive
CCn1nc(C(=O)OCC(=O)c2cc(C)n(Cc3cccs3)c2C)c2ccccc2c1=O,outcome,[1],inactive
same,"fluorescence, percent of control (lower = inhibition)",[2],46.9%
same,"GTP binding, percent of control",[3],64.2%
same,outcome,[4],inactive
same,outcome,[6],inactive
Cc1cc(NC(=O)CSc2nc(-c3ccccc3)c(C#N)c(=O)[nH]2)no1,outcome,[1],inactive
same,"fluorescence, percent of control (lower = inhibition)",[2],45.4%
same,outcome,[4],inactive
NS(=O)(=O)c1ccc(N2N=C(c3ccccc3)CC2c2ccccc2)cc1 (stereo not given),outcome,[1],inactive
same,"GTP binding, percent of control",[3],68% and 97.6%
same,outcome,[4],inactive
same,"GTP binding signal, raw median fluorescence (lower = inhibition) (MCF (arbitrary fluorescence units))",[5],223 and 99.4
same,outcome,[6],inactive
O=C(Nc1ccccc1)C1=C(c2ccccc2)S(=O)(=O)CCS1(=O)=O,"fluorescence, percent of control (lower = inhibition)",[2],21.5%
same,"GTP binding, percent of control",[3],72.8%
same,outcome,[4],inactive
same,"GTP binding signal, raw median fluorescence (lower = inhibition) (MCF (arbitrary fluorescence units))",[5],217
same,outcome,[6],inactive
CCC(C(=O)NC1CCCC1)N(C(=O)Cn1nnc(-c2ccc(C)o2)n1)c1cnc2ccccc2c1 (stereo not given),outcome,[1],inactive
same,"GTP binding, percent of control",[3],60.1%
same,outcome,[4],inactive
same,"GTP binding signal, raw median fluorescence (lower = inhibition) (MCF (arbitrary fluorescence units))",[5],194
same,outcome,[6],inactive
